PI5P4K alpha inh: blocks human PI5P4K alpha kinase activity; P48426; PI5P4Kalpha enzyme, ADP-Glo luminescence, 60 min; stronger effect = lower value; max response, %; 330,000 tested, 1.2% active; AID 652105; active means max response of -50% or lower; inconclusive means between -30% and -50%; inactive means -30% or higher; further: value at the top dose of about 77 µM; on the % scale 0 is the no-effect control and ±100 the full control effect
Target sequence (P48426 whole entry, looked up): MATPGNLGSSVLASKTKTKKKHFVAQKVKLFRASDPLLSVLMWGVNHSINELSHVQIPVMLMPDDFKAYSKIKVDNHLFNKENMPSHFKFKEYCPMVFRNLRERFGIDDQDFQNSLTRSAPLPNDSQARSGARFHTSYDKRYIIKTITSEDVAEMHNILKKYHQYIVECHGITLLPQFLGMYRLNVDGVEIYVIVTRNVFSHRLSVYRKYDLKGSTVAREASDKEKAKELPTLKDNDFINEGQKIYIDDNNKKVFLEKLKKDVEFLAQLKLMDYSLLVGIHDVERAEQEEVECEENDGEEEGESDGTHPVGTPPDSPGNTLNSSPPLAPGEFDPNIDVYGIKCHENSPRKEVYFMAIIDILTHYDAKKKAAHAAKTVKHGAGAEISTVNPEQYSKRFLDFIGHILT
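qHTS, 1536-well: enzyme/substrate mix, compound by pin tool, 5 microM ATP final; RT 60 min; ADP-Glo reagents 1 (45 min) then 2 (30 min); luminescence.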
HP1b chromo inh: blocks HP1-beta chromodomain binding to methylated histone tails; P83916; AlphaScreen HP1-beta / biotin-H3K9me3 peptide binding; Potency, µM (top dose mostly 114 µM), inactives show at the top dose activity change, negative = inhibition, actives largely listed as inhibitors; 390,000 tested, 0.56% active; further: potency means the concentration at half of the fitted maximal effect; nearly all actives have a fitted effect of over 70% in size
Target sequence (P83916 whole entry, looked up): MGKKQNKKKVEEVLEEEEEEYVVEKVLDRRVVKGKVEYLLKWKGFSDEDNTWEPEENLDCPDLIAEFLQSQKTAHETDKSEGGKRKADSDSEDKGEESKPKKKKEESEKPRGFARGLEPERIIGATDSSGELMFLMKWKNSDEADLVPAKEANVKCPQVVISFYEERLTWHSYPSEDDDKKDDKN
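AlphaScreen: HP1-beta (50 nM) preformed 30 min with biotin-H3(1-18)K9me3 peptide (50 nM) in PBS pH 7.4, 0.01% Tween-20. Compound added for 30 min at RT, then streptavidin donor/nickel chelate acceptor beads (10 ug/mL) for 30 min.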
JMJD2A Tudor: JMJD2A Tudor domain (human) inhibition; O75164; AlphaScreen JMJD2A-Tudor / H3K4me3 peptide binding; Potency, µM (highest dose often 114 µM), for inactives: at the top dose activity change, negative = inhibition, hits mostly inhibitors; 390,000 tested, 4.4% active; AID 504339; further: potency means the concentration at half of the fitted maximal effect; on the % scale 0 is the no-effect control and ±100 the full control effect; nearly all actives have a fitted effect of over 50% in size
G9a block: blocks human histone lysine methyltransferase G9a. 350,000 tested, 8.8% active. G9a H3K9 monomethylation, AlphaScreen, 2 h. Q96KQ7. Potency, µM (doses to about 102 µM), for the others: top-dose activity, negative = inhibition, most hits filed as inhibitors. AID 504332; further: potency means the concentration at half of the fitted maximal effect; on the % scale 0 is the no-effect control and ±100 the full control effect; nearly all actives have a fitted effect of over 75% in size
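AlphaScreen detection with an anti-monomethyl H3K9 antibody quantified product after a 2 h room-temperature reaction containing 500 nM biotinylated H3K9 peptide, 20 µM SAM and 20 nM enzyme, which had been preincubated 15 min with compound.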
BAZ2B block: inhibitors of human BAZ2B bromodomain | Q9UIF8 | AlphaScreen BAZ2B-H3K14Ac peptide displacement | Potency, µM (doses to about 114 µM), for the others: at the top dose activity change, negative = inhibition, most hits filed as inhibitors | 360,000 tested, 4.4% active | AID 504333; further: potency means the concentration at half of the fitted maximal effect; on the % scale 0 is the no-effect control and ±100 the full control effect; nearly all actives have a fitted effect of over 60% in size
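AlphaScreen displacement of biotin-H3(5-23)K14Ac peptide (50 nM final) from BAZ2B (50 nM final) in PBS pH 7.4, 0.01% Tween-20; complex preformed 30 min RT, then compounds (top 110 uM) 30 min RT, beads 20 min dark.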
L3MBTL1 block: L3MBTL1 (human) inhibition; Q9Y468; AlphaScreen L3MBTL1–H3K9me1 peptide binding; Potency, µM (top dose mostly 57.1 µM), for inactives: top-dose activity, negative = inhibition, actives largely listed as inhibitors; 230,000 tested, 0.66% active; AID 485360; further: potency means the concentration at half of the fitted maximal effect; on the % scale 0 is the no-effect control and ±100 the full control effect; nearly all actives have a fitted effect of over 60% in size
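AlphaScreen assay: L3MBTL1 (50 nM final) was preincubated 30 min at room temperature with biotinylated H3(1-15)K9me1 peptide (75 nM final), then 30 min with library compounds; streptavidin donor and nickel chelate acceptor beads (10 ug/mL final) added, 30 min dark.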
* = called active by the depositor; ? = inconclusive; / = no result shown; [ ] = dose if it differs, or a comment. Compounds with a hit are over-represented: about 11% of the library has one in this group of screens. Unless noted, the call rests on the fitted dose curve; in most records, active means well fitted inhibition curve with a large enough effect; inconclusive means small, poorly fitted or top-dose-only effect; inactive means no such curve, though single readings can be large or run the other way.

SMILES	PI5P4K alpha inh	HP1b chromo inh	JMJD2A Tudor	G9a block	BAZ2B block	L3MBTL1 block
CN(C)CCCN(C(=O)c1cc2ccccc2oc1=O)c1nc2ccc(F)cc2s1	-1.5	14.6%	-15.3%	?	-32.5%	-3.4%
CCCCN(C(=O)c1ccc(-c2ccc(Cl)cc2)o1)c1c(N)n(CCC)c(=O)[nH]c1=O	-12.0	31.2%	-9.5%	8.91µM*	2.9%	10.8%
S=C(NCCc1ccccc1)NCc1cccs1	-8.8	12.6%	-8.7%	24.9%[59 µM]	17.2%	-4.0%
CN(CC(=O)Nc1cccc(F)c1)C(=O)c1cc(=O)[nH]c2ccccc12	5.5	35.3%	-5.4%	8.91µM*	9.8%	1.9%
Cc1ccc(S(=O)(=O)c2c(N)n(CCCN(C)C)c3nc4ccccc4nc23)cc1	-1.3	52.6%	20.6%	-8.5%[12.7 µM]	4.1%	11.5%
Cc1ccc(SCc2nc(-c3ccc(C(=O)NCC(C)c4ccccc4)cc3)oc2C)cc1 (stereo unspecified)	/	31.5%	-18.3%	-19.3%[59 µM]	-10.5%	/
Cc1ccc(/C=C/c2nc3sc(C(=O)O)c(C)c3c(=O)[nH]2)cc1[N+](=O)[O-]	?	-8.2%	?	7.08µM*	89.1µM*	/
COc1ccc(Cn2c(CCC(=O)NCc3ccc(Cl)cc3)nc3cccnc32)cc1	/	72.4%	-25.3%	17.1%[59 µM]	16.7%	/
O=C1Nc2c(ccc(Cl)c2Cl)C(=O)C1(F)c1ccccc1 (stereo unspecified)	-2.3	0.3%	-21.6%	44.7µM*	-26.4%	0.5%
O=C(CSc1nnc(C2CC2)n1Cc1ccccc1)N1CCN(S(=O)(=O)c2ccccc2)CC1	3.9	23.9%	-12.1%	-5.5%[59 µM]	-0.2%	1.4%
N#Cc1nc(-c2ccc(OCc3ccccc3)cc2)oc1N1CCC(C(N)=O)CC1	3.8	-2.0%	-22.1%	8.0%[2.33 µM]	1.4%	0.5%
Cc1ccccc1-n1c(SCC(=O)NC2CCS(=O)(=O)C2)nc2ccccc2c1=O (stereo unspecified)	15.2	19.6%	-8.3%	50.1µM*	6.7%	2.7%
Cn1c(C(=O)Nc2ccc3c(c2)OCCO3)cc2sccc21	/	-18.5%	?	50.1µM*	?	-1.3%
COc1ccc(-c2nc(S(=O)(=O)c3ccc(C)cc3)c(NCc3ccccc3)o2)cc1	/	16.1%	?	11.2µM*	-27.4%	/
COc1ccc2nc(C)cc(Nc3ccc(C(=O)O)cc3)c2c1	-3.4	69.2%	-1.3%	21.5%[2.33 µM]	4.6%	/
CCn1c2ccccc2c2cc(CN3CCN(S(=O)(=O)CC)CC3)ccc21	/	/	/	11.2µM*	20µM*	-10.5%
O=c1c(-c2cc(F)cc(F)c2)nc2cncnc2n1Cc1ccc(F)cc1	/	/	/	-0.6%[12.7 µM]	/	/
O=C(CSC(=S)N1CCCC1)N1CCN(S(=O)(=O)c2cccc([N+](=O)[O-])c2)CC1	-1.1	1.2%	-19.3%	39.8µM*	-14.1%	/
C#CCOCCOCCOCCNc1nc(N2CCN(C(=O)CCCCCCCCCCNC(=O)[C@H](CCCCN)n3cc(C)nn3)CC2)nc(N2CCN(C(=O)CCCCCCCCCCNC(=O)[C@H](CCCCN)n3cc(CCCC(=O)O)nn3)CC2)n1	-53.7*	8.9%	?	6.5%[2.33 µM]	-30.8%	7.5%
Cc1nnc(SCC(=O)c2c(N)n(C)c(=O)n(C)c2=O)[nH]c1=O	1.5	-3.1%	-16.4%[11.4 µM]	-31.9%	-3.2%	-3.7%
O=C(Nc1ccccc1)c1cccc2c(=O)c3c([nH]c12)CCCC3	/	23.7%	-5.0%	-33.4%[59 µM]	-0.4%	/
O=C(CNC(=O)c1ccccc1)OCC(=O)c1ccccc1	/	8.5%[57 µM]	-0.8%[57.1 µM]	/	/	/
CCOc1ccccc1N1CCN(C2=C(NS(=O)(=O)c3cccs3)C(=O)c3ccccc3C2=O)CC1	4.5	?	8.91µM*	?	8.91µM*	/
CCn1c(-c2ccco2)n[nH]c1=S	-4.0	-22.3%	-2.3%[11.4 µM]	3.55µM*	2.9%	8.8%
CC1C(=O)N2CCCc3cc(S(=O)(=O)N(C)c4ccccc4)cc1c32 (stereo unspecified)	-1.7	36.1%	-22.1%	/	56.2µM*	/
SMILES	PI5P4K alpha inh	HP1b chromo inh	JMJD2A Tudor	G9a block	BAZ2B block	L3MBTL1 block
COc1ccc(Oc2ncc3nc(-c4ccccc4)c(=O)n(Cc4cccs4)c3n2)cc1	/	/	/	8.9%[12.7 µM]	/	/
COC(=O)CCCCC1SCC2NC(=O)NC21O (stereo unspecified)	-7.3	-95.0%	0.891µM*	8.91µM*	2.24µM*	/
COC(=O)c1c(SC)nc2ccccc2c1OCc1cccc(C)c1	/	220.8%	238.6%	92.0%[59 µM]	287.8%	/
COCC(=O)N1CCC2(CC1)CN(c1ccc(-c3ccccc3)cc1)C2	/	/	/	-0.3%[12.7 µM]	/	/
Cc1c(Cc2ccccc2)sc(/N=C/c2ccc3ccccc3c2)c1C(N)=O	-27.0	8.2%	?	20µM*	8.5%	8.9%
CCOc1ccc(NC(=O)Cn2c(=O)n(CCC(=O)NCCc3ccccc3)c(=O)c3ccccc32)cc1	/	22.7%	-11.3%	-4.2%[59 µM]	-0.2%	/
CCOC(=O)c1c(-c2ccccc2)csc1NC(=O)/C(C#N)=C/c1ccc(O)c(OC)c1	?	?	-31.8%	39.8µM*	?	?
NC(=O)c1ccsc1NC(=O)CCS(=O)(=O)c1ccc(Cl)cc1	-20.5	26.7%	-18.6%	35.5µM*	0.8%	-4.8%
Cc1ccsc1C(=O)N1CCN(S(=O)(=O)c2cccc(F)c2)CC1	0.0	-14.1%	-17.0%	28.2µM*	6.6%	-1.2%
CC1CCN(CC(=O)Nc2ccc(C(=O)N3CCCCC3)cc2)CC1	4.1	?	1µM*	28.2µM*	50.1µM*	-3.0%
Cc1ccccc1NC(=O)CCn1cnc2onc(-c3ccc(F)cc3)c2c1=O	/	33.5%	-15.5%	-23.2%[59 µM]	8.1%[57.1 µM]	/
CCCN(CCC)C(=O)Cn1c(=O)n(CCCCCC(=O)NCc2ccc3c(c2)OCO3)c(=O)c2sccc21	/	5.3%	-11.9%	1.6%[59 µM]	2.3%	/
Cn1c(=O)n(C)c2cc(NS(=O)(=O)c3ccc(Cl)cc3)c(NCc3ccccc3)cc21	/	65.4%	?	15.8µM*	-23.9%	/
COc1cccc(-c2nnc(NC(=O)c3cccc(F)c3)o2)c1	-1.4	42.0%	-29.7%	30.1%[12.7 µM]	2.6%	/
CCn1c(CCn2c3ccccc3c3ccccc32)n[nH]c1=S	7.2	47.0%	-21.5%	22.4µM*	?	-3.9%
CCOc1ccc(NCC(=O)N/N=C/C=C/c2ccccc2)cc1	9.3	-6.7%	?	11.2µM*	?	-5.3%
CN(C)CCCN(C(=O)COc1ccccc1)c1nc2ccc(F)cc2s1	-1.6	31.5%	-9.8%	?	/	/
O=C(CNCc1ccc(Cl)cc1)N1CCc2ccccc2C1	1.7	-34.5%	22.4µM*	-4.1%	?	/
CCn1c(-c2cc(C3CC3)nc3ccccc23)n[nH]c1=S	-22.8	21.2%	50.1µM*	2.24µM*	-31.6%	7.4%
